# From PMC8384837, “Expanding the binding specificity for RNA recognition by a PUF domain”
# Molecular target: PUM1 PUF domain R5-TTR (Homo sapiens, UniProt Q14671 828-1176, C1007T;R1008T;Q1011R)
# Assay: yeast three-hybrid, YBZ-1, SC-Leu-His + 0.5 mM 3-AT, 4 days
# Conditions: tags: N-Gal4 AD-HA kept; label: inside an RPR1-promoter hybrid RNA with tandem MS2 sites; ssRNA
# Method in brief: (§1)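 Matching RNA elements and Pumilio-1 PUF domain libraries, randomized at the three base-contacting residues of every repeat, were co-expressed from a centromeric plasmid in strain YBZ-1 (LexA–MS2 coat fusion, HIS3 reporter). The repeat regions were PCR-amplified and Illumina-sequenced from cells grown four days on SC-Leu (input) or SC-Leu-His + 0.5 mM 3-AT (selection). The interaction score is the log change in variant frequency from input to selection. It is computed in log2, with a pseudocount of 1 for absent variants.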
row,Sequence,binding signal
1,GGCUAGAACUAGUGGAUCCCCCGGCGCCCGGCGGCUCGAGCCCGGGUAAGUGUUAAUAGUCUGCAUGCCGCCGGGCGCCAUGCCUGCAGGUCGACUCUAGAAAACAUG,2.44 log2 enrichment (interaction score)
2,GGCUAGAACUAGUGGAUCCCCCGGCGCCCGGCGGCUCGAGCCCGGGUAAGUGUAAAUAGUCUGCAUGCCGCCGGGCGCCAUGCCUGCAGGUCGACUCUAGAAAACAUG,0.63 log2 enrichment (interaction score)
3,GGCUAGAACUAGUGGAUCCCCCGGCGCCCGGCGGCUCGAGCCCGGGUAAGUGUCAAUAGUCUGCAUGCCGCCGGGCGCCAUGCCUGCAGGUCGACUCUAGAAAACAUG,6.52 log2 enrichment (interaction score)

# Molecular target: PUM1 PUF domain R4-PFA (Homo sapiens, UniProt Q14671 828-1176, N971P;H972F;Q975A)
# Assay: as above
# Conditions: tags: N-Gal4 AD-HA kept; label: inside an RPR1-promoter hybrid RNA with tandem MS2 sites; ssRNA
# Method in brief: as §1
row,Sequence,binding signal
1,GGCUAGAACUAGUGGAUCCCCCGGCGCCCGGCGGCUCGAGCCCGGGUAAGUGUACAUAGUCUGCAUGCCGCCGGGCGCCAUGCCUGCAGGUCGACUCUAGAAAACAUG,3.34 log2 enrichment (interaction score)
2,GGCUAGAACUAGUGGAUCCCCCGGCGCCCGGCGGCUCGAGCCCGGGUAAGUGUAAAUAGUCUGCAUGCCGCCGGGCGCCAUGCCUGCAGGUCGACUCUAGAAAACAUG,4.95 log2 enrichment (interaction score)
3,GGCUAGAACUAGUGGAUCCCCCGGCGCCCGGCGGCUCGAGCCCGGGUAAGUGUAUAUAGUCUGCAUGCCGCCGGGCGCCAUGCCUGCAGGUCGACUCUAGAAAACAUG,4.96 log2 enrichment (interaction score)
